Many of the other results were omitted from the sample, so hits are more common in it than they were.
Tg IFNy HTS: inhibitors of Toxoplasma gondii growth with IFN-gamma | Toxoplasma gondii growth in IFN-gamma-treated host cells; hits give low values | activity change, negative = inhibition, % (concentration not given with the values) | actives 3.8% (n = 69,000); in the data active = activity change below about -70%, passing the limit was not always enough;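 note: host cells are HeLa cells infected with Toxoplasma gondii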
* = called active by the depositor; i = inactive.

SMILES	Tg IFNy HTS
COc1ccc(CNC(=O)Nc2ccc(-c3nc(-c4cc(C)ccc4C)co3)cc2)cc1	17
CCc1ccc(-c2nccn2Cc2ccc3c(c2)OCO3)nc1	200
O=C(/C=C/c1ccc(Cl)cc1)NCCc1ccccc1	-13
Clc1cc2c(c(CSc3ccccc3C3=NCCCN3)c1)OCOC2	38
CC1CCN(S(=O)(=O)c2ccc3c(c2)CCC(=O)N3CC(=O)Nc2cccnc2)CC1	-9
Cc1cccc2c3nc4ccccc4nc3n(Cc3nnc(-c4ccccc4)o3)c12	96
CCN1CCC2(CC1)OC(=O)C(C)=C2C(=O)NCc1ccc2c(c1)OCO2	28
CN(C)c1ccccc1C(=O)N1CCC2(CC1)c1ccccc1[C@@H](N)[C@@H]2O	-3
O=C(c1ccco1)N1CCc2c([nH]c3ccccc23)C1c1ccc(F)cc1 (stereo unspecified)	-39
Fc1cccc(CNc2nc(-c3nnc(-c4ccccc4)o3)nc3ccccc23)c1	123
CS(=O)(=O)N1CC2CN(C(=O)NCc3ccccc3)CC(C1)O2	20
CN(C)CCC=C1c2ccccc2C=Cc2ccccc21	-26
COc1ccc(S(=O)(=O)NCCc2sc(-c3ccc(C)cc3)nc2C)cc1OC	36
COc1ccc(F)c(F)c1CN1CCCCC1c1ccccn1 (stereo unspecified)	71
O=C(Nc1ccc(F)cc1)c1cccnc1Oc1ccccc1	-31
C1=C/COCc2cc(ccc2OCCN2CCCC2)Nc2nccc(n2)-c2cccc(c2)COC/1	-85*
CCOC(=O)c1sc(NC(=O)CSc2nnnn2-c2cccc(OC)c2)nc1C	-43
C[C@H](CO)N1C[C@H](C)[C@H](CN(C)S(=O)(=O)c2ccc(Cl)cc2)OCCCC[C@H](C)Oc2ccc(NC(=O)Nc3ccc(C(F)(F)F)cc3)cc2C1=O	45
Cc1nnc2sc(-c3cccc(NC(=O)c4ccco4)c3)nn12	10
CN1CCN2CCN(C(=O)c3ccc(NCc4ccncc4)cc3)CC2C1 (stereo unspecified)	26
COc1ccccc1OCC(=O)NCCc1sc(-c2ccc(F)cc2)nc1C	6
Cc1nn(C)cc1S(=O)(=O)N1CCC(c2ccn[nH]2)C1 (stereo unspecified)	11
C[C@@H]1CN([C@@H](C)CO)C(=O)c2cc(NC(=O)Nc3ccc4c(c3)OCO4)ccc2O[C@@H](C)CCCCO[C@@H]1CN(C)S(=O)(=O)c1ccccc1	i
CC(NC(=O)c1nc(Nc2ccccc2)c2ccccc2n1)c1ccccc1 (stereo unspecified)	-40
CC(C)N1C2CCN(Cc3nccs3)CC2C[C@H]1Cn1cncn1 (stereo partly specified)	4
SMILES	Tg IFNy HTS
O=C(NCCNc1ccc(Cl)cc1[N+](=O)[O-])c1cccnc1	-5
C(=C\c1cccc(N2CCNCC2)c1)/c1ccccc1	3
Cc1[nH]n2c(=O)c3c(nc2c1-c1cccs1)CCC3	-11
Brc1c(NC2=NCCN2)ccc2nccnc12	11
O=C(O)c1cc2n(n1)C(C(F)(F)F)CC(c1ccc3c(c1)OCO3)N2 (stereo unspecified)	11
O=C(Cn1ncc2c(N3CCN(c4ccccn4)CC3)ncnc21)NCc1ccccc1Cl	-92*
O=C1N(Cc2ccccn2)C(=O)C2(CCN(Cc3c(F)cccc3Cl)CC2)N1Cc1ccccc1	-73*
O=C(CN1CCC(N2CCCCC2)CC1)Nc1ccccc1N1CCOCC1	26
Cc1cccc(NC(=O)CN2CCC3(CC2)N=C(c2ccc(C)c(C)c2)C(=O)N3)c1	-10
O=C(Nc1cc(C(F)(F)F)cc(C(F)(F)F)c1)NC1CCc2ccccc2O1 (stereo unspecified)	-82*
CCCSCCCNc1nc(-c2nnc(-c3cccc(C)c3)o2)nc2ccccc12	-107*
Cc1oc(C2CCN(S(=O)(=O)c3ccc(C(C)C)cc3)CC2)nc1C(=O)N(C)C	11
CCOC(=O)c1cccc(NC(=O)CN2C(=O)CCc3cc(S(=O)(=O)N4CCCCC4)ccc32)c1	-34
CC(C)(C)c1cc(C2=NNC(O)(C(F)(F)F)C2)c2c(c1)C(C)(C)CC2 (stereo unspecified)	-100*
CN(C)S(=O)(=O)c1ccc2c(c1)cc(C(=O)NCCCN1CCCC1)n2Cc1ccncc1	103
CC(=O)N1C[C@@H]2CCCN(Cc3cnn(C)c3)[C@@H]2C1	9
CCOc1ccccc1Nc1nc(-c2nnc(-c3cccc(C)c3)o2)nc2ccccc12	-51
COC(=O)c1c(NCc2cccnc2)c2cccc(Cl)c2[nH]c1=O	17
Cc1nc(CC(=O)N2CCCC2c2ccc3c(NCc4ccccc4)n[nH]c3n2)cs1 (stereo unspecified)	-76*
O=C(Nc1csc(-c2ccc(Cl)cc2)c1)c1cccnc1Oc1ccc(Cl)cc1	70
O=C(NC1CC1)c1cc2n(n1)CCCN(C(=O)c1cnn3ccccc13)C2	2
Cc1nc(CN2CCN(C(=O)c3cccc(NCc4cccs4)c3)CC2)no1	2
O=C(NC1CCN(CCCCC2(C(=O)NCC(F)(F)F)c3ccccc3-c3ccccc32)CC1)c1ccccc1-c1ccc(C(F)(F)F)cc1	-74*
Cc1ccc(NC(=O)N2CC(C(=O)N3CCOCC3)C3(CCOCC3)C2)cc1 (stereo unspecified)	11
CN(C)C(=O)COC[C@@]12COC[C@@H]1CN(CC1CCC1)C2	27
SMILES	Tg IFNy HTS
O=C(CSC(=O)c1ccco1)Nc1cc(C(F)(F)F)cc(C(F)(F)F)c1	-43
COC(=O)C1CCN(S(=O)(=O)c2cc3c4c(c2)CCC(=O)N4CCC3)CC1	1
CCN1C(=O)N(CCCc2cccnc2)C(=O)C12CCN(Cc1cc3ccccc3s1)CC2	-3
COc1ccc2[nH]cc(CCNC(=O)c3sc4ncnc(N(C)C5CCCCC5)c4c3C)c2c1	-2
COc1ccc(-c2nc3c(s2)CN(S(=O)(=O)c2c(C)cc(C)cc2C)CC3)cc1	5
CCOC(=O)c1cnc2c(-c3ccccc3)c(C(F)(F)F)sc2c1N1CCOCC1	-93*
COc1ccc(NC(=O)Nc2ccc(OC)c(OC3CCCC3)c2)cc1OC1CCCC1	139
CO[C@H]1CN(C)C(=O)c2ccc(NC(=O)c3nc4ccccc4s3)cc2OC[C@@H](C)N(Cc2cccnc2)C[C@@H]1C	16
CCc1ccc(CN(Cc2ccncc2)Cc2ccc(F)cc2)nc1	0
O=c1[nH]c(NCCO)nc2sc3c(c12)CCCC3	9
Cc1ccc(-c2nc(CN3C(=O)C(O)(c4ccccc4)c4ccccc43)c(C)o2)cc1 (stereo unspecified)	-65
CCc1cnc(C)nc1N1CCN(Cc2ccc3c(c2)OCO3)C(=O)C1	-85*
CCC(=O)Nc1ccc2c(c1)CCC(=O)N2CC(C)C	13
Nc1nnc(SCc2ccccn2)s1	5
COc1ccc(-c2ccnc(SC)n2)cc1	-82*
O=C(Cc1ccc(N2CCNC2=O)cc1)N1CC(c2cccnc2)C1	-6
COC(=O)CN1C(=O)N(CCc2ccccc2)C2(CCN(C3Cc4ccccc4C3)CC2)C1=O	-1
Cc1ccc(C(=O)N2CCC(N3CCOCC3)CC2C(=O)O)cn1 (stereo unspecified)	60
CN(C)c1cccc(C(=O)N2CCc3c([nH]c4ccccc34)C2c2ccccc2)c1 (stereo unspecified)	-111*
C[C@H]1CCCCO[C@H](CN(C)S(=O)(=O)c2ccccc2)[C@@H](C)CN([C@@H](C)CO)C(=O)c2cc(NC(=O)Nc3ccc4c(c3)OCO4)ccc2O1	-91*
CCN(CC)c1ncnc2c1cnn2CC(=O)NCc1ccc2c(c1)OCO2	-64
Cc1cc(C)n(CCC(=O)N2CCN(Cc3ccco3)C(CCO)C2)c(=O)n1 (stereo unspecified)	3
COc1cccc(NC(=O)CC2NCCNC2=O)c1 (stereo unspecified)	46
Cn1cc(C2CCCCCN2S(=O)(=O)c2ccc(F)cc2)cn1 (stereo unspecified)	-3
Cc1cc(C)cc(C(=O)N2CCN(S(=O)(=O)c3cc4c5c(c3)CCN5C(=O)CC4)CC2)c1	22
Cc1ccc(S(=O)(=O)Nc2ccc3c(c2)C(=O)N([C@H](C)CO)C[C@@H](C)[C@H](CN(C)S(=O)(=O)c2cccs2)OCCCC[C@H](C)O3)cc1	-131*
Cc1cc(C)c(S(=O)(=O)N2CCC3(CC2)Nc2cc(C)ccc2-n2cccc23)c(C)c1	15
COc1cc2ncnc(Nc3ccc(F)c(Cl)c3)c2cc1NC(=O)/C=C/CN1CCCCC1	-82*
